# Laboratory results reported in the antibiotic and cytotoxicity screens of Wong et al. (2023).
# Out of some 39,000 compounds screened, about 3,300 (8.5%) were called active. Many of the other results were omitted from the sample, so actives are more common in it than they were.
# Test system: HepG2
# Assay: cytotoxicity call (relative viability < 0.9)
# Details: 10 µM
row,Compound,cytotoxicity call
1,CC(=O)O[C@@H](C)C[N+](C)(C)C,inactive
2,C=C(NC(=O)C(=C)NC(=O)c1csc(C2=NC3c4csc(n4)C4NC(=O)c5csc(n5)C(C(C)(O)C(C)O)NC(=O)C5CSC(=N5)C(=CC)NC(=O)C(C(C)O)NC(=O)c5csc(n5)C3(CC2)NC(=O)C(C)NC(=O)C(=C)NC(=O)C(C)NC(=O)C(C(C)CC)NC2C=Cc3c(C(C)O)cc(nc3C2O)C(=O)OC4C)n1)C(N)=O (stereo not drawn),active
3,CO[C@H](CN(C)S(=O)(=O)c1ccc(C)cc1)[C@@H](C)CN([C@@H](C)CO)S(=O)(=O)c1cccc(Cl)c1,inactive
4,Cc1ccc(CN)cc1Cl,inactive
5,COc1ccc(S(=O)(=O)Nc2ccc3c(c2)[C@@H]2C[C@@H](CC(=O)NCC4CC4)O[C@H](CO)[C@@H]2O3)cc1,inactive
6,O=C(O)[C@@H]1CCCC[C@@H]1C(=O)N1CCc2ccccc2[C@H]1CN1C(=O)c2ccccc2C1=O.O=C(O)[C@H]1CCCC[C@@H]1C(=O)N1CCc2ccccc2[C@H]1CN1C(=O)c2ccccc2C1=O,inactive
7,Cc1ccc(S(=O)(=O)Nc2ccc3c(c2)CC(=O)N([C@@H](C)CO)C[C@@H](C)[C@@H](CN(C)S(=O)(=O)c2c(C)noc2C)O3)cc1,inactive
8,C[C@@H]1CN([C@H](C)CO)C(=O)CCCn2cc(nn2)CO[C@H]1CN(C)C(=O)Nc1ccc2c(c1)OCO2,inactive
9,C[C@@H]1CN([C@H](C)CO)C(=O)Cc2cc(NC(=O)CCC(F)(F)F)ccc2O[C@H]1CN(C)Cc1ccc(C(F)(F)F)cc1,active
10,CO[C@H]1CN(C)C(=O)c2ccc(NS(=O)(=O)c3ccccc3)cc2OC[C@H](C)N(C(=O)NC(C)C)C[C@@H]1C,inactive
11,C[C@@H]1CCCCO[C@@H](CN(C)C(=O)Nc2ccc(C(F)(F)F)cc2)[C@@H](C)CN([C@H](C)CO)C(=O)c2cc(NC(=O)c3ccncc3)ccc2O1,inactive
12,CC(C)NC(=O)N(C)C[C@@H]1Oc2ccc(NC(=O)CCC(F)(F)F)cc2C(=O)N([C@H](C)CO)C[C@@H]1C,inactive
13,C[C@H](CO)N1C[C@H](C)[C@H](CN(C)Cc2ccc(-c3ccccc3)cc2)Oc2ccc(NC(=O)CCCCCC(=O)Nc3ccccc3N)cc2C1=O,active
14,O=C(NCCNS(=O)(=O)c1cccc2nonc12)[C@H]1COc2ccccc2O1,inactive
15,Cc1ccc(S(=O)(=O)Nc2ccc3c(c2)CC(=O)N([C@@H](C)CO)C[C@@H](C)[C@H](CN(C)Cc2ccc(C(F)(F)F)cc2)O3)cc1,inactive
16,COc1ccc(CN(C)C[C@@H]2Oc3ccc(NS(C)(=O)=O)cc3CC(=O)N([C@H](C)CO)C[C@@H]2C)cc1,inactive
17,C[C@@H]1CN([C@@H](C)CO)C(=O)c2cc(NC(=O)C3CCCCC3)ccc2O[C@H]1CN(C)Cc1ccc(Cl)c(Cl)c1,inactive
18,C[C@@H]1CN([C@@H](C)CO)C(=O)Cc2cc(NS(=O)(=O)c3ccccc3)ccc2O[C@H]1CN(C)Cc1ccc(Oc2ccccc2)cc1,inactive
19,C[C@H]1CN([C@@H](C)CO)C(=O)Cc2cc(NC(=O)Cc3ccccc3)ccc2O[C@@H]1CN(C)Cc1ccc(Oc2ccccc2)cc1,inactive
20,[N-]=[N+]=Nc1ccccc1C[C@@]1(C(=O)N2CCCCC2)N=C(c2ccc(OCCCO)cc2)O[C@@H]1c1ccccc1,inactive

row,Compound,cytotoxicity call
1,COC(=O)[C@@H]1N2C(=O)[C@@H](N3CC4=C[C@@H](C5CC5)n5c(=O)n(C)c(=O)n5[C@@H]4[C@@H]3[C@@H](O)Cc3ccccc3)[C@H]2SC1(C)C,inactive
2,Cc1ccc(S(=O)(=O)N(C)C[C@H]2Oc3ccc(NS(C)(=O)=O)cc3CC(=O)N([C@H](C)CO)C[C@H]2C)cc1,inactive
3,C[C@@H]1CN([C@@H](C)CO)C(=O)c2cc(NC(=O)NC3CCCCC3)ccc2O[C@@H](C)CCCCO[C@H]1CN(C)CC1CCCCC1,active
4,C[C@@H]1CN([C@@H](C)CO)C(=O)c2cc(NS(=O)(=O)c3ccc(F)cc3)ccc2O[C@@H](C)CCCCO[C@H]1CN(C)C(=O)Nc1ccccc1,inactive
5,C=CCC[C@@H](Cc1ccc(F)cc1)C(=O)O[C@@H](CNC(=O)[C@H](CC=C)CC(=O)N(CCO)Cc1ccccc1)c1ccccc1,active
6,C[C@H](CO)N1C[C@H](C)[C@@H](CN(C)Cc2ccc(C(=O)O)cc2)Oc2ccc(NC(=O)Nc3ccc(C(F)(F)F)cc3)cc2C1=O,inactive
7,C[C@@H]1CN([C@@H](C)CO)S(=O)(=O)c2ccc(C3=CCCCC3)cc2O[C@H]1CN(C)C(=O)C1CCOCC1,inactive
8,CN(C)C1CCN(C(=O)c2cnc(-c3noc4cc(-c5ccccc5C(F)(F)F)ccc34)s2)CC1,active
9,CC[C@H](C)C[C@H](C)CCCCCCCCC(=O)N[C@H]1C[C@@H](O)[C@@H](NCCN)NC(=O)[C@@H]2[C@@H](O)CCN2C(=O)[C@H]([C@H](O)CCN)NC(=O)[C@H]([C@H](O)[C@@H](O)c2ccc(O)cc2)NC(=O)[C@@H]2C[C@@H](O)CN2C(=O)[C@H]([C@@H](C)O)NC1=O,inactive
10,C[C@@H]1CCCCO[C@H](CN(C)Cc2ccc(Cl)c(Cl)c2)[C@H](C)CN([C@@H](C)CO)C(=O)c2cc(NC(=O)C3CCCCC3)ccc2O1,inactive
11,Cc1noc(C)c1NC(=O)Nc1ccc2c(c1)C(=O)N([C@H](C)CO)C[C@@H](C)[C@H](CN(C)C(=O)Nc1ccccc1)OCCCC[C@@H](C)O2,inactive
12,O=C1CCC(c2ccc(O)cc2)CC1,inactive
13,O=C(NC1=C(c2ccc(OC(F)(F)F)cc2)C(=O)c2ccccc2C1=O)c1ccc(Br)cc1,inactive
14,CO[C@@H]1CN(C)C(=O)c2cc(NS(=O)(=O)CC(F)(F)F)ccc2OC[C@@H](C)N(Cc2ccccn2)C[C@H]1C,inactive
15,C[C@@H]1CN([C@H](C)CO)C(=O)Cc2cc(NC(=O)NC3CCCCC3)ccc2O[C@H]1CN(C)Cc1ccc(Oc2ccccc2)cc1,inactive
16,C[C@H](CO)N1C[C@H](C)[C@@H](CN(C)C(=O)Nc2ccc3c(c2)OCO3)OCCCC[C@H](C)Oc2ccc(NC(=O)Nc3cccc4ccccc34)cc2C1=O,inactive
17,COCC(=O)Nc1ccc2c(c1)C(=O)N(C)[C@H]1CC[C@@H](CC(=O)NC3Cc4ccccc4C3)O[C@@H]1CO2,inactive
18,COc1ccc(S(=O)(=O)Nc2ccc3c(c2)C(=O)N([C@H](C)CO)C[C@H](C)[C@H](CN(C)S(=O)(=O)c2cn(C)cn2)O3)cc1,inactive
19,C=CCn1c(N2CCN(c3ccc(OC)cc3)CC2)nc2c1c(=O)n(C)c(=O)n2C,inactive
20,C[C@@H]1CCCCO[C@H](CN(C)S(=O)(=O)c2cn(C)cn2)[C@@H](C)CN([C@@H](C)CO)C(=O)c2cc(N(C)C)ccc2O1,inactive

row,Compound,cytotoxicity call
1,C[C@H]1CN([C@@H](C)CO)C(=O)c2cccc(NC(=O)Nc3ccccc3)c2O[C@@H]1CN(C)C(=O)Nc1cccc2ccccc12,inactive
2,C[C@@H]1CCCCO[C@@H](CN(C)Cc2ccc(Cl)c(Cl)c2)[C@@H](C)CN([C@@H](C)CO)C(=O)c2cc(NC(=O)Nc3ccc(C(F)(F)F)cc3)ccc2O1,inactive
3,C[C@@H]1CCCCO[C@@H](CN(C)C(=O)Cc2ccccc2)[C@H](C)CN([C@@H](C)CO)C(=O)c2cc(NC(=O)Nc3ccc(C(F)(F)F)cc3)ccc2O1,inactive
4,COc1ccc(NC(=O)N2C[C@@H](O)COC[C@@H]3O[C@@H](CC(=O)NCc4ccccc4OC)CC[C@H]32)cc1,inactive
5,COc1ccc(S(=O)(=O)N(C)C[C@@H]2OCCCC[C@@H](C)Oc3ccc(NS(=O)(=O)c4ccc(Cl)cc4)cc3C(=O)N([C@H](C)CO)C[C@H]2C)cc1,active
6,C[C@@H]1CCCCO[C@H](CN(C)Cc2ccncc2)[C@H](C)CN([C@@H](C)CO)C(=O)c2cc(NC(=O)Nc3ccc4c(c3)OCO4)ccc2O1,inactive
7,C[C@@H]1CCCCO[C@H](CN(C)Cc2ccc3c(c2)OCO3)[C@@H](C)CN([C@H](C)CO)C(=O)c2cc(NC(=O)C3CCCCC3)ccc2O1,active
8,CN1CCN(C(=O)C[C@H]2CC[C@@H]3[C@H](COC[C@H](O)CN3C(=O)C3CC3)O2)CC1,inactive
9,C[C@H](O)C#Cc1ccc2c(c1)O[C@H](CN(C)C)[C@@H](C)CN([C@@H](C)CO)S2(=O)=O,inactive
10,C[C@@H]1CN([C@H](C)CO)C(=O)c2cc(NC(=O)CCN3CCOCC3)ccc2O[C@H]1CN(C)C(=O)Nc1ccc2c(c1)OCO2,active
11,C[C@H]1CN([C@@H](C)CO)C(=O)c2cc(NC(=O)Nc3ccc4c(c3)OCO4)ccc2O[C@@H]1CN(C)C(=O)Nc1cccc2ccccc12,inactive
12,O=C(Cn1ccc([N+](=O)[O-])n1)N1CCOCC1,inactive
13,O=S(=O)(NCCN(C/C=C/c1ccc(F)cc1)C/C=C/c1ccc(F)cc1)c1cccc2cnccc12,inactive
14,C[C@H](CO)N1C[C@H](C)[C@@H](CN(C)C(=O)Nc2ccc(F)cc2)Oc2ccc(NC(=O)Nc3ccc(C(F)(F)F)cc3)cc2CC1=O,active
15,O=C(C[C@H]1CC[C@@H]2[C@H](COC[C@H](O)CN2S(=O)(=O)c2ccccc2)O1)NCCN1CCCCC1,inactive
16,CO/N=C(\C(=O)N[C@@H]1C(=O)N2C(C(=O)O)=C(CSC(=O)c3ccco3)CS[C@H]12)c1csc(N)n1,inactive
17,COc1ccc(S(=O)(=O)Nc2ccc3c(c2)C(=O)N([C@H](C)CO)C[C@H](C)[C@H](CN(C)C(=O)C2CCCCC2)OCCCC[C@H](C)O3)cc1,active
18,Cc1noc(C)c1NC(=O)Nc1ccc2c(c1)C(=O)N([C@@H](C)CO)C[C@H](C)[C@@H](CN(C)Cc1ccc(C(F)(F)F)cc1)OCCCC[C@H](C)O2,inactive
